This is an account of results in ChEMBL document CHEMBL3988442, “University of Dundee, Small-Polar-MMV Screening Library” (2021).

This assay relates to Plasmodium falciparum. The experiment in a line: Calibr Malaria Delayed Death Assay SOP. Format: functional, organism-based. Also on record: scale not given: in the data most compounds retested in dose-response had high values. To be noted: concentration 4.99e-06 (unit not given; other assays of the set use mol/L).

SMILES strings stand for the structures. Several values for one entry are separate records, joined by “and”; a condition that tells them apart may be missing. Identical values can stand only once. The campaign covered roughly 38,000 compounds. About 1,200 (3.2%) showed an effect of 50% or more. The median lay at about -58%. The full list was thinned out, with strong results kept by preference.

`CC(C)Cc1nc(OCC(=O)O)c(C#N)c2c1CCCC2`: the “Percent Effect” value is on record as -37.32%.
For the molecule `Cc1nc[nH]c1CN(C)CC1CCCN(CCc2ccc(Cl)cc2)C1` (configuration not stated), the “Percent Effect” value is recorded as 82.22%.
Take `O=C(NCc1cc[nH]n1)N1CCN(c2ncccn2)CC1`: the “Percent Effect” value is -98.04%.
Still for that read-out and setting: the result for `CCC[C@H]1CN(Cc2cscn2)C[C@@H]1NC(=O)C1(COC)CCC1` reads -24.11%.
`Cc1noc(C(C)C)c1C(=O)NCC(c1ccsc1)N(C)C` (configuration not stated): the “Percent Effect” value is listed as 17.17%.
As to `COC1COC2(CCN(C(=O)c3ccc4ccccc4c3)CC2)C1` (configuration not stated), the “Percent Effect” value was -205.6%.
Still for that read-out and setting: the result for `O=C(c1cc2c(s1)CCCCC2)N1CCC(c2ncc[nH]2)CC1` reads -34.19%.
For the molecule `O=C(Cc1ccc(F)cc1)NCC1CCN(Cc2ccsc2)CC1`, the “Percent Effect” value is given as 35.08%.
For `CC[C@H]1CN2CC[C@H]1C[C@@H]2CNCc1ccc2c(c1)OCO2`, the “Percent Effect” value worked out at 60.86%.
Regarding `Cc1ccc2[nH]c(-c3cn(C4CCNCC4)nn3)nc2c1C`, the “Percent Effect” value is on record as 85.1%.
Still for that read-out and setting: the result for `N#Cc1cc(Cl)ccc1N1CCN(C(=O)C2CCC2)CC1` reads -79.7%; that for `Cc1ncncc1C(=O)N1CCOC(c2nc(C(C)C)n[nH]2)C1` (configuration not stated), -146.2%; that for `COc1cccc(CN2CCC3(CCN(c4ncc(F)cn4)CC3)C2)c1.O=C(O)C(F)(F)F`, -47.02%.
The same measure, in the same setting: for `CCc1ccc2nc(C)cc(C(=O)N[C@@H]3CNC[C@H]3O)c2c1` the value was -23.23%; for `CN(C)c1ncccc1NC(=O)C1CN(Cc2ccccc2)CCO1` (configuration not stated), -7.192%.
On the same count and under the same terms, the result for `O=C(O)c1ccc(CNC(=O)C2CCN(Cc3ccco3)CC2)s1` reads -25.63%; that for `CO[C@@H]1CCN(Cc2ccc(C)o2)[C@H]1Cc1ccccc1.O=C(O)C(F)(F)F`, -53.14%.
In the case of `Cc1nc(CO[C@H]2CN(Cc3cccs3)[C@@H]3COC[C@H]23)cs1.O=C(O)C(F)(F)F.O=C(O)C(F)(F)F`, the “Percent Effect” value is -73.25%.
In the case of `Cc1ccc(CNC(c2cccc(F)c2)c2nccn2C)o1.Cl` (configuration not stated), the “Percent Effect” value is 35.29%.
`Cc1cc(NC(=O)NC2CCN(C(C)C)CC2)c2ncccc2c1`: the “Percent Effect” value is on record as 79.09%.
The same measure, in the same setting: the result for `Cc1nn(C)c2nc(NCCCN3CCCC(C(N)=O)C3)sc12` (configuration not stated) reads -133.1%; that for `Cc1ccsc1C(O)CNC(=O)Cc1ccc(F)cc1` (configuration not stated), -29.72%.
On to `O=C(NCCNc1ccc(Br)cn1)c1ccc(O)cc1`, for which the “Percent Effect” value was -25.48%.
On to `NC(=O)c1ccccc1NC(=O)CCN1CCN(CCO)CC1`, for which the “Percent Effect” value is -1.535%.
Still for that read-out and setting: for `Cc1c(C(C)N)cnn1-c1cccc2ccccc12` (configuration not stated) the value was 74.08%.
Still for that read-out and setting: for `CNS(=O)(=O)c1cccc(C(C)NCc2ccco2)c1` (configuration not stated) the value was 0.2758%.
Still for that read-out and setting: the result for `CC(=O)N1CCCN(C(=O)c2cnn(C(C)(C)C)c2C)CC1` reads -71.74%; that for `CCCc1cc(=O)[nH]c(SCc2ccccn2)n1`, -130.6%; that for `CO[C@@H]1CCN(Cc2cccs2)[C@@H]2CN(Cc3ccncc3)C[C@@H]21.O=C(O)C(F)(F)F.O=C(O)C(F)(F)F.O=C(O)C(F)(F)F`, 52.08%.
Take `CCOc1cccc(CNc2ccccc2C(F)(F)F)c1O`: the “Percent Effect” value is reported as -100.4%.
As to `CCC(NC(=O)C1CCN(C(C)C)CC1)c1cn2cccnc2n1` (configuration not stated), the “Percent Effect” value is on record as -73.6%.
For the molecule `CCCOC1CCCN(c2nc(COC)nc3c2cnn3C)C1` (configuration not stated), the “Percent Effect” value is -157.4%.
Consider `Cc1ccc(C2CN(CCCC#N)CCO2)c(C)c1` (configuration not stated), for which the “Percent Effect” value is given as -121.1%.
Turning to `N#CCCN(C(=O)CN1CCCC1C1CCCCC1)c1ccccc1` (configuration not stated), the “Percent Effect” value was found to be 50.3%.
Same read-out and setting: the result for `Cn1nc(CN2CCCC2)c2c1CN(CC1CC1)CC2.O=C(O)C(F)(F)F.O=C(O)C(F)(F)F` reads -21.27%; that for `CN1CCc2nc3c(c(N)c2C1)CCCN3C`, -6.547%; that for `CCC1COCCN1C(=O)NCc1nccn1CCc1ccccc1` (configuration not stated), -72.5%.
With `Cc1n[nH]c(C)c1NC(=O)Nc1cccnc1N1CCCC1`, the “Percent Effect” value is -5.845%.
Regarding `COC(=O)NCC(=O)NCC(C)(C)c1cccc(C(F)(F)F)c1`, the “Percent Effect” value is listed as 46.67%.
On the same count and under the same terms, for `O=C(C[C@@H]1COC[C@H]2CN(Cc3cccnc3)C[C@@H]12)NCC1CC1.O=C(O)C(F)(F)F.O=C(O)C(F)(F)F` the value was -77.98%; for `O=C(O)C(F)(F)F.c1cncc(CN2C[C@H]3CCC[C@@H](CNc4cnccn4)[C@H]3C2)c1`, -3.57%.
Still for that read-out and setting: for `CCN1CCCC(O)(CN(C)Cc2ccccc2F)C1` (configuration not stated) the value was 56.49%; for `Cc1ccc(C(CCNCCCN(C)C)C2CCOC(C)(C)C2)cc1.O=C(O)C(=O)O` (configuration not stated), 83.16%.
On to `COCC(=O)Nc1ccc2c(c1)C1(CCOCC1)CN2CCF.O=C(O)C(F)(F)F`, for which the “Percent Effect” value is -73.75%.
Consider `Cc1ccc(S(=O)(=O)N2CCC(S(=O)(=O)c3nncn3C)CC2)cc1C`, for which the “Percent Effect” value is listed as -38.79%.
As for `COCCCn1c(CN2CCCCO2)cnc1S(=O)(=O)C1CCCC1`, the “Percent Effect” value is listed as -131.1%.
`Cc1cnn(CC2CCCCN2Cc2ncc(C(C)(C)C)o2)c1` (configuration not stated): the “Percent Effect” value was 9.696%.
The same measure, in the same setting: for `CN(Cc1cccnc1)Cc1cn2c(n1)CN(C1CCOC1)CC2.O=C(O)C(F)(F)F.O=C(O)C(F)(F)F.O=C(O)C(F)(F)F` (configuration not stated) the value was -34.3%; for `COc1cc(S(=O)(=O)N2CCc3cc(Br)ccc32)cc(C(=O)O)c1OC`, -66.42%; for `COc1cc(CNC(C)Cn2ccnc2)cc2c1OCO2.Cl` (configuration not stated), -50.32%.
For `COCC1CC2(CCN(C(C)=O)CC2)CN1Cc1csc(C)n1.O=C(O)C(F)(F)F` (configuration not stated), the “Percent Effect” value was -10.79%.
As to `Cc1cnc(N2C[C@H]3CCN(CC4CC4)C[C@@H]3C2)nc1.O=C(O)C(F)(F)F`, the “Percent Effect” value was 37.51%.
Take `Cn1cc(CNC(=O)C2CCCN(Cc3cccc(F)c3)C2)cn1` (configuration not stated): the “Percent Effect” value was -63.48%.
Still for that read-out and setting: the result for `Fc1cnc(N2CCN3C[C@H](Oc4cccnc4)C[C@H]3C2)nc1.O=C(O)C(F)(F)F.O=C(O)C(F)(F)F.O=C(O)C(F)(F)F` reads -67.51%; that for `Cc1ccc2c(c1)C1(CCNCC1)CC2NCCO.Cl.Cl` (configuration not stated), -29.16%; that for `Cc1ncc(CN(C)CCO)c2cc(C(=O)c3ccc(Br)cc3)oc12.Cl`, 47.82%.
On the same count and under the same terms, for `CC1CCN(CCCNS(=O)(=O)c2cccc(F)c2)CC1.Cl` the value was 53.06%; for `Cc1cnc(C(=O)NCC(c2ccc(C)o2)N2CCOCC2)cn1` (configuration not stated), -124.5%.
As to `O=C(O)C(F)(F)F.O=S(=O)(C1CC1)N1CCc2ncnc(N3CCCC3)c2CC1`, the “Percent Effect” value was -107.1%.
On to `Nc1cc(C(=O)NC2CCCN(CCCc3ccccc3)C2)ccn1` (configuration not stated), for which the “Percent Effect” value was -86.42%.
The same measure, in the same setting: for `Cc1oc(-c2cccc(F)c2F)nc1CN(C)CCO` the value was -89.89%.
Still for that read-out and setting: for `CCn1cc(-c2cc(C(F)(F)F)nc(NC3CCCC3)n2)c(C)n1` the value was -77.03%; for `O=C(NC[C@H]1OC[C@@H]2CCN(Cc3ccco3)C[C@@H]21)c1ccsc1.O=C(O)C(F)(F)F`, -100.7%; for `Cc1nc(C)n(CC2CCCN2CC(=O)Nc2cccnc2)n1` (configuration not stated), -55.47%.
Same read-out and setting: for `O=C(N1CCCC1)N1CCC2(CCCN(CCOc3ccccc3)C2)C1.O=C(O)C(F)(F)F` (configuration not stated) the value was -4.272%.
As for `Cc1cnc(C)c(N2CCCC(CO)(Cc3cccc(Cl)c3)C2)n1` (configuration not stated), the “Percent Effect” value was -85.57%.
For the molecule `CN[C@@H](C)C(=O)N(Cc1cccc(C)c1)Cc1ccccc1OC`, the “Percent Effect” value was determined as 83.47%.
With `COc1ccccc1N1CCC(CNC(=O)N(C)Cc2ccco2)C1` (configuration not stated), the “Percent Effect” value is recorded as -114.8%.
Still for that read-out and setting: for `COc1ccc(C(N)=O)cc1NCc1ncc(-c2cccs2)o1` the value was -57.49%; for `CC1CN(Cc2ccccc2)CCCN1CCCS(C)(=O)=O` (configuration not stated), 50.52%.
Regarding `CC(C)[C@H](NC(=O)NC1CCS(=O)(=O)C1)C(=O)NCc1ccc(Cl)cc1` (some centres not stated), the “Percent Effect” value is given as -111.5%.
In the case of `COC(=O)c1cc(C)nc(N2CCN(Cc3ccn(C(C)C)c3)CC2)n1`, the “Percent Effect” value is recorded as -8.689%.
Take `CC(=O)N(C)CC(=O)NCC1(c2cccc(C)c2)CCCC1`: the “Percent Effect” value is -51.91%.
Same read-out and setting: the result for `CCCn1c(N2CCCC(C)C2)nc2c(C)nn(C)c2c1=O` (configuration not stated) reads -32.41%; that for `O=C(CCc1nc2cc(Br)cnc2[nH]1)NCCCN1CCOCC1`, -51.18%; that for `CC(C)c1ccc(NS(=O)(=O)CC2=NC(=O)n3cccc3C2=O)cc1`, -194.3%.
On the same count and under the same terms, the result for `CCc1ccc(S(=O)(=O)N2Cc3c(CN(C)C)nn(C)c3C2)cc1.O=C(O)C(F)(F)F` reads 62.16%.
On to `Cc1ncsc1-c1nnc(C2CCN(Cc3ccccc3Cl)CC2)o1`, for which the “Percent Effect” value was -108%.
`COCCNC(=O)[C@@H]1CCO[C@@H]2CCN(Cc3cnn(C)c3)C[C@@H]21`: the “Percent Effect” value is recorded as -0.06334%.
`COc1ccccc1S(=O)(=O)NCC(c1cccn1C)N(C)C` (configuration not stated): the “Percent Effect” value is on record as 10.47%.
Same read-out and setting: for `O=C(O)C(F)(F)F.O=S(=O)(C1CC1)N1CCO[C@H]2[C@@H](Oc3cccnc3)CC[C@@H]21` the value was -17.81%; for `Cc1ccccc1CN(Cc1ccc(S(C)(=O)=O)cc1)CC(C)C`, -26.42%; for `O=C(CCO)N1CC[C@@H]2CN(C(=O)c3ccco3)CCO[C@@H]2C1`, -32.06%.
As for `COc1cccc(-c2n[nH]cc2CNC2CCC(O)CC2)c1.Cl` (configuration not stated), the “Percent Effect” value worked out at -76.02%.
Consider `CN1CCC2(CC1)CC(NC(=O)c1csnn1)c1ccccc1O2.O=C(O)C(F)(F)F` (configuration not stated), for which the “Percent Effect” value was -14.05%.
Take `CCn1nc(C)c(C(=O)N2C[C@@H](CN(C)C)[C@@H](CO)C2)c1C`: the “Percent Effect” value (4.99 µM) is -17.38% and -19.57%.
On the same count and under the same terms, for `CC1=Nc2c(c(=O)[nH]n2C2CCCC2)C(c2cccnc2)S1` (configuration not stated) the value was -22.61% and -27.75%.
Consider `CS(=O)(=O)Cc1ccccc1NCc1cc(Cl)ccc1Cl`, for which the “Percent Effect” value is -167.2%.
Turning to `CC(C)c1nccc(C2(c3ccccc3Cl)CCNCC2)n1`, the “Percent Effect” value worked out at 83.06%.
Same read-out and setting: the result for `CCn1cc(CN2CCCC(COc3ccc(F)cc3)C2)cn1` (configuration not stated) reads 75.3%.
As for `O=C(NC1CC1)C1CCN(c2cccc(C(F)(F)F)n2)CC1`, the “Percent Effect” value was found to be 78.5%.
For `O=C(CN1CCCC1Cn1cncn1)Nc1ccnn1C1CCCC1` (configuration not stated), the “Percent Effect” value worked out at -46.57%.
